Compounds with a hit are over-represented: about 5% of the library has one in this group of screens.
PREPL inh: inhibitors of human prolyl oligopeptidase-like enzyme PREPL; Q4J6C6; recombinant PREPL, fluorescence polarization activity-based probe; inhibition, % at 5.96 µM; actives 0.68% (n = 320,000); AID 2751; in the data active means inhibition above about 43%;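 further: 0% = enzyme with DMSO and 100% = wells lacking enzyme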
CHT allo act: allosterically activates the human high affinity choline transporter. Q9GZV3. CHT-expressing cells, membrane potential dye, choline EC20; active compounds read high; LV-AA mutant CHT in HEK293 cells. B-score at 10 µM. actives 0.49% (n = 310,000). AID 488977;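 active means initial fluorescence not abnormally high and integrated response B-score, plate-corrected, over 3 SD above library mean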
CHT block: human CHT choline transport inhibition. Q9GZV3. CHT-expressing cells, membrane potential dye, choline response; active compounds read low. B-score at 10 µM. actives 0.86% (n = 310,000). AID 488975;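 active means B-score over 3 SD under the library average, and starting fluorescence ratio not unusually high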;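 further: choline stimulus applied at its EC90 after an EC20 pre-addition; B-score computed on integrated fluorescence ratio after choline addition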
ALR inh: inhibitors of human sulfhydryl oxidase ALR; actives 3.8% (n = 290,000); inhibition, % (test concentration not listed); P55789; purified ALR, DTT oxidation, H2O2 HRP-luminol luminescence;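 active means mean replicate inhibition above about 79%, with every replicate also reaching it, limit read from the data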
Target sequence (P55789 whole entry, looked up): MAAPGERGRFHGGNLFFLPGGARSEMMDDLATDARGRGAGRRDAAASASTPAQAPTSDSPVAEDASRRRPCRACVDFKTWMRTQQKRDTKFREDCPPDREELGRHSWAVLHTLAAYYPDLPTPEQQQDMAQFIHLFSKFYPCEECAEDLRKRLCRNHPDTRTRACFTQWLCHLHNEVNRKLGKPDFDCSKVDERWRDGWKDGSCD
AI-2 QS modul: Vibrio harveyi AI-2 quorum sensing modulation | Vibrio harveyi JMH597 AI-2 luminescence/OD600 ratio, 9 h; active compounds read low; strain lacks LuxN and CqsS sensors; 0 = neutral-control median | activity change, % at 7.5 µM | actives 0.4% (n = 300,000) | AID 2094; in the data active means activity change below about -75%, passing the limit was not always enough;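 further: luminescence divided by OD600 gain over 9 h not by final OD600 alone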
The depositor's hits bear a star; i = inactive; . = no result shown.

SMILES	PREPL inh	CHT allo act	CHT block	ALR inh	AI-2 QS modul
Cc1ccc2c(C)c(C(=O)Nc3ccc(S(=O)(=O)Nc4onc(C)c4C)cc3)oc2c1	5	i	i	97*	12
Cc1ccc(N2CC(C(=O)Nc3ccc(S(=O)(=O)NCC4CCCO4)cc3)CC2=O)cc1C (centres undefined)	-1	i	i	-7	5
CCn1cc(C(=O)O)c(=O)c2cnc(N3CCNCC3)nc21	2	11*	i	-9	23
CC(C)C1N=C(c2ccc3c(c2)OCO3)CC(c2ccccc2O)N1 (centres undefined)	2	i	i	20	-9
Cc1ccc2oc(=O)c(/C=C(\O)CC(C)C)nc2c1	5	i	i	82*	5
Oc1ccc(/C=N/Nc2ccc(Cl)nn2)cc1O	8	i	i	99*	28
COC(C[C@@H]1O[C@H]1C(=O)[C@@H](C)OCc1ccccc1)OC	4	i	i	46	13
Cc1ccc(C(=O)N/C(=C/c2cccs2)C(=O)N2CCCCCC2)cc1	6	i	i	.	6
COc1cc(SC)ccc1C(=O)Nc1c(C)cccc1C	12	i	i	.	28
Nc1nc(-c2ccccc2)cn1N	4	i	i	.	8
Cc1cc(C)n2nc(CNS(=O)(=O)c3cccc([N+](=O)[O-])c3)nc2n1	-1	i	i	-8	4
CCCCNC(=O)c1ccc(CS(=O)(=O)c2ccc(C)cc2)o1	9	i	i	79*	8
CCOC(=O)c1nn(-c2ccc3c(c2)OCCO3)cc1O	4	i	i	7	19
O=C(NCc1ccccn1)C(=O)Nc1cc2c3c(c1)CC(=O)N3CCC2	6	i	i	-1	19
COC(=O)[C@]1(C)N[C@H](CN(C)C(=O)c2ccccc2)[C@@H]2C(=O)N(Cc3ccccc3)C(=O)[C@@H]21	2	.	.	.	.
COc1ccccc1N1C(=O)CC(Nc2ccc(N3CCOCC3)cc2)C1=O (centres undefined)	13	i	i	100*	32
COc1ccc(C(=O)Nc2ccncc2)cc1[N+](=O)[O-]	.	i	i	5	21
Cc1onc(C(=O)Nc2sc3c(c2C#N)CCCC3)c1[N+](=O)[O-]	-1	i	i	90*	10
Cc1cc(C(C#N)c2ccccc2F)n2ncnc2n1 (centres undefined)	5	i	i	92*	11
Cc1ccc(/C=C2\SC(=S)N(CCCC(=O)Nc3ccccc3C(=O)O)C2=O)cc1	4	i	i	-1	10
CCOc1ccc(NC(=O)CSC2=NCCN2)cc1	-9	i	i	99*	-9
COc1ccc(-c2csc(NNC3=NCCCCC3)n2)cc1	22	i	i	8	7
COc1cc(/C=N/N(C)c2ccccc2)cc(Cl)c1O	19	i	i	99*	31
COc1ccc(NC(=O)CSc2nc(O)cc(=O)n2-c2ccccc2)cc1	.	i	i	99*	38
Cc1ccc(C(=O)NCCCNC(=O)c2ccco2)cc1	14	i	i	-13	-3
SMILES	PREPL inh	CHT allo act	CHT block	ALR inh	AI-2 QS modul
O=C(COc1ccccc1)N(Cc1cccs1)C1CCS(=O)(=O)C1 (centres undefined)	4	i	i	-25	9
Cc1ccc(C(=O)NCCc2nnc3ccc(SCC(=O)Nc4ccccc4F)nn23)cc1	1	i	i	97*	18
O=C(NCCN1CCN(c2ccccc2)CC1)Nc1cccc(Cl)c1	12	i	i	61	3
CCCN1CNc2c(c(=O)[nH]c(=S)n2CCc2ccccc2)C1	1	i	i	91*	11
COc1ccccc1NC(=O)Nc1cnccn1	-1	i	i	1	23
O=C1CCc2cc(S(=O)(=O)NC(Cc3ccccc3)C(=O)NC3CCCC3)ccc2N1 (centres undefined)	9	i	i	84*	20
Cc1cccc(Sc2c([N+](=O)[O-])ncn2C)c1	-4	i	i	98*	5
CC(=O)Nc1ccc(-c2csc(NC(=O)c3ccc(C)o3)n2)cc1	-5	i	i	11	17
COc1ccc(-n2c(SCc3cccnc3)nc3c(c2=O)SCC3)cc1OC	.	.	.	.	34
CC1CCC(C(C)C)C(OCC(O)C[N+]2(C)CCCCC2)C1 (centres undefined)	13	i	i	99*	-1
NS(=O)(=O)c1cccc(NS(=O)(=O)c2ccc3ccccc3c2)c1	-4	i	i	2	-97*
Cc1ccc(-c2n[nH]c(=S)n2Cc2ccccc2)cc1	-6	i	i	55	3
CCc1ccc(NCc2ccc(OC)c(Cn3ccnc3)c2)cc1	36	i	i	81*	-32
COc1ccc(C)cc1NS(=O)(=O)c1ccc(Cl)nc1	4	.	.	-29	.
O=C(O)c1cc(-c2c[nH]c3ccccc23)nc2ccc3ccccc3c12	-2	i	i	92*	17
N#Cc1cc(N)c(Nc2ccccc2)cc1C#N	19	i	i	61	14
CCOc1ncccc1C(=O)Nc1cc(S(=O)(=O)N2CCCCC2)ccc1C	3	.	.	-3	.
CCN(CCCNC(=O)c1ccc(N2CCCC2=O)cc1)c1cccc(C)c1	11	i	i	90*	17
Cn1c(=O)c2c(ncn2CC(=O)Nc2nc3ccc(F)cc3s2)n(C)c1=O	5	i	i	99*	26
O=C(c1ccc(Cl)cc1)N1CCC(O)(CSc2ccc(Cl)cc2Cl)CC1	11	i	i	-11	-4
O=C(CNC(=O)c1ccncc1)N/N=C/c1ccccn1	4	i	i	-5	9
S=c1[nH]nc2n1CCCN2	-4	i	i	95*	35
Cc1cc(C)nc(/N=C2\NC(=O)CC(C(=O)O)N2c2ccc(C)c(C)c2)n1 (centres undefined)	-3	i	i	0	18
CCn1cc(C(=O)O)c(=O)c2cc(F)c(N3CCN(C(=S)NC(=O)c4ccc(OC)cc4)CC3)cc21	-7	i	i	-3	16
COc1ccc(-c2ccc(NC(=O)c3ccco3)cc2)nn1	-3	i	i	-8	41
O=C(Nc1ccc(Cl)c(Cl)c1)O/N=C/c1ccncc1	-11	i	i	-12	-88*
Cc1nn(CC2CCCCC2)c(N)c1-c1ccccc1	-1	i	i	98*	-32
COc1cccc(C2NC(CC(C)C)(C(=O)O)C3C(=O)N(Cc4ccccc4)C(=O)C23)c1O (centres undefined)	-10	i	i	48	11
CCC(C)(C)n1nnnc1C(c1ccc2ncccc2c1)N1CCN(c2ccc(O)cc2)CC1 (centres undefined)	3	i	i	100*	17

Bioassay records from PubChem.
